This passage reports outcome, Potency and activation results from PubChem BioAssay (NCATS).

Assay [1] deals with Guanine nucleotide-binding protein G(i) subunit alpha-1 (Homo sapiens) (UniProt P63096). Put plainly: qHTS Assay for Inhibitors of RGS12 GoLoco Motif Activity (Green Fluorophore) (AID 879).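 Further: 0% = labeled peptide with Gαi1 and full inhibition = labeled peptide alone without protein; negative values mean loss of peptide binding seen as reduced polarization.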 An outline of the steps:
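Fluorescence polarization assay: 50 nM Gαi1 with 10 nM FITC-labeled RGS12 GoLoco peptide in 10 mM Tris pH 7.5, 150 mM NaCl, 0.1 mM GDP, 0.05% NP40, 10 min at room temperature with compound.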

Assay [2] is described as follows: qHTS Assay for Identification of Small Molecule Antagonists for NFkB Signaling Pathway (AID 895; active means well fitted inhibition curve with a large enough effect in the signal ratio, with a control signal flat, not every such curve was filed as active; the % refers to the signal ratio; further: on the % scale 0 is the no-effect control and ±100 the full control effect). An outline of the steps: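 Beta-lactamase reporter read-out (460 and 530 nm emission ratio, 405 nm excitation, 2 hrs substrate loading RT) after 5 hr stimulation with 10 pM TNF alpha in compound-treated NFkB-bla ME-180 cells in low-serum medium.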
Assay [3] can be described thus: qHTS Assay for Identification of Small Molecule Agonists for Thrombopoietin (TPO) Signaling Pathway (AID 917). Further: on the % scale 0 is the no-effect control and ±100 the full control effect. The procedure, abridged: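 Murine Ba/F3 cells expressing human TPO receptor and GPIIb-promoter luciferase, IL-3-starved overnight, given compound plus TPO at 26 pM (EC50). After 24 h at 37 C, 5% CO2, luminescence read.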
For assay [4], the target named is Muscarinic acetylcholine receptor M1 (Rattus norvegicus) (UniProt P08482). Put plainly: qHTS Assay for Antagonists of Acetylcholine Muscarinic M1 Receptor: Measurement of IP-One Response (AID 944). Further: nearly all actives have a fitted effect of over 75% in size. An outline of the steps: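 Steps: plate transfected CHO-M1 cells overnight; add test compound, 10 min; add carbachol (200 nM, EC80) in stimulation buffer with LiCl; incubate 30 min; add labelled IP1 tracer and anti-IP1 antibody in lysis buffer; read HTRF after 10 min.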

The target in assay [5] is Pyruvate kinase PKM (Homo sapiens) (UniProt P14618). Put plainly: qHTS Assay for Activators of Human Muscle Pyruvate Kinase (AID 954; active means well fitted curve in the direction sought with a large enough effect, not every such curve was filed as active;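 further: 0% = uninhibited enzyme and -100% = no enzyme or full thiadiazolimine inhibition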). The procedure, abridged: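 Luminescence from a luciferase ATP-detection/stop reagent reported PKM2 activity. Reactions contained 0.1 nM purified human enzyme, 0.5 mM PEP, 0.1 mM ADP and 7 mM MgCl2 at pH 7.2, run 1 h at RT.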
For assay [6], the target named is Muscarinic acetylcholine receptor M1 (Rattus norvegicus) (UniProt P08482). Put plainly: qHTS Assay for Antagonists of Acetylcholine Muscarinic M1 Receptor: Kinetic Measurement of Intracellular Calcium Response (AID 943).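 Further: Fluo-4 calcium signal as peak divided by basal fluorescence over 4 min; series mostly up to about 35 µM; nearly all actives have a fitted effect of over 75% in size.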 The procedure, abridged: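 Intracellular calcium flux, recorded with Fluo-4 in a kinetic plate reader, served as signal; the response to carbachol at EC80 (100 nM final) was taken as maximal over minimal fluorescence after a 10 min compound pre-incubation in rat M1-CHO cells.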

In assay [7] the target is Pyruvate kinase (Leishmania mexicana) (UniProt Q27686). Put plainly: qHTS Validation Assay for Inhibitors of Leishmania Mexicana Pyruvate Kinase (AID 945).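 Further: 0% = DMSO only neutral control wells.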 An outline of the steps:
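qHTS eight-point titrations against 0.2 nM LmPYK (E451W) in imidazole buffer pH 7.2 with 0.5 mM PEP, 0.1 mM ADP; 1 h, room temperature. Readout: PKLight luminescence, normalized to neutral DMSO wells.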

Assay [8] in a line: Cellular Toxicity (caspase-3) Renal Proximal Tubule (AID 667).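 Further: cells exposed to compound for 16 hours at 37 °C before detection; 0% = DMSO basal and 100% = 10 µM staurosporine.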 The following applies: Potency: caspase-3 activation. The procedure, abridged:
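Freshly isolated primary rat kidney proximal tubule cells, 1000/well, treated 16 hr at 37 °C, then Caspase-Glo 3/7 luminescence after 1 hr. Normalized to DMSO and 10 uM staurosporine; AC50 from Hill fit.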

The target in assay [9] is Cytochrome P450 3A4 (Homo sapiens) (UniProt P08684). Put plainly: qHTS Assay for Activators of Cytochrome P450 3A4 (AID 885). Further: nearly all actives have a fitted effect of over 65% in size. The procedure, abridged: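 20nM CYP3A4 + 25uM Luciferin-PPXE (=KM), 200mM KPO4; cpd 10 min RT; NADPH regen, 60 min RT; stop w/ detection buffer, 20 min; luminescence. Normalized to 57 uM ketoconazole.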
Assay [10] can be described thus: Confirmation and Secondary Assay for Modulators of Hemoglobin Beta Chain Splicing at IVS2 654 locus (AID 910).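 Further: HeLa cells stably carrying EGFP split by mutant beta-globin IVS2-654 intron; per-well total GFP intensity by laser scanning cytometry after 2-day treatment.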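 Further: potency means the concentration at half of the fitted maximal effect; potency of activators that raise GFP signal by restoring correct splicing.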 An outline of the steps: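 Readout: per-well total peak green fluorescence (488 nm ex, 500–520 nm em) from objects 5–250 µm, reflecting correct splicing of an EGFP-654 reporter. Compounds were applied for 2 days at 37 °C to overnight-plated HeLa EGFP-654 cells; controls were DMSO and 500 nM IVS2-654 PNA.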

Assay [11] in a line: Cell Viability - LYMP2-001 (AID 921).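 Further: series mostly up to about 92 µM; 0% = DMSO only and full inhibition = tetraoctylammonium bromide control wells; nearly all actives have a fitted effect of over 70% in size.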 The procedure, abridged:
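Human lymphoblastoid LYMP2-001 cells, 2500 per well, in complete medium, treated 24 h at 37 C. Viability from cellular ATP by CellTiter-Glo luminescence; AC50 from Hill-equation fits of qHTS concentration-response.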

Assay [12] is described as follows: Confirmation and Secondary Assay for Modulators of Hemoglobin Beta Chain Splicing at IVS2 705 locus (AID 930).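 Further: GFP fluorescence per well restored by corrected splicing of the IVS2-705 intron in EGFP.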 Further: potency means the concentration at half of the fitted maximal effect.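 On activation: HeLa cells stably expressing the EGFP-705 splicing reporter; series mostly up to about 46 µM; % of control where 0% means no effect.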 The procedure, abridged: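 First, HeLa EGFP-705 cells are seeded at 500/well in Optimem with 2% FCS and left overnight. Next, compound or DMSO is added for 2 days. Finally wells are laser-scanned and total peak GFP intensity scored.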
The nature of assay [13]: MultiTox-Fluor Cytotoxicity Assay - LYMP1-001 - Live Cells (AID 947).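 Further: 0% = DMSO only and full inhibition = tetraoctylammonium bromide control.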
The nature of assay [14]: Cell Viability - LYMP1-002 - Assay at 16 hr (AID 948).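 Further: 0% = DMSO alone and full effect = 92 µM tetraoctylammonium bromide.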 An outline of the steps: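 LYMP1-002 human lymphoblastoid cells, 2500/well, were treated with compounds for 16 hr at 37 C in complete medium. Viability was read as intracellular ATP by CellTiter-Glo luminescence, and AC50 was derived from a Hill fit to concentration-response data.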
Assay [15] is described as follows: MultiTox-Fluor Cytotoxicity Assay - LYMP1-002 - Dead Cells (AID 960).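 Further: cells exposed to compound for 16 h at 37 °C; 0% = DMSO and 100% = tetraoctylammonium bromide; nearly all actives have a fitted effect of over 60% in size.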 An outline of the steps:
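Acute cytotoxicity in a human lymphoblastoid line is scored as rising dead-cell protease signal after 16 hr exposure at 37 C, measured fluorometrically (485/520).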

Assay [16] can be described thus: MultiTox-Fluor Cytotoxicity Assay - LYMP1-003 - Dead Cells (AID 961).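 Further: cells exposed to compound for 16 h at 37 °C; 0% = DMSO and 100% = tetraoctylammonium bromide; nearly all actives have a fitted effect of over 70% in size.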 The procedure, abridged: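 Human lymphoblastoid LYMP1-003 cells (2500/well) were treated with compounds for 16 hr at 37 C in complete medium. Dead-cell protease release was read by bis-AAF-R110 fluorescence (Ex/Em 485/520). AC50 came from Hill fits, normalized to DMSO and 15 uM tetraoctylammonium bromide.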

The nature of assay [17]: qHTS Assay for Identification of Small Molecule Agonists for Hypoxia Response Element Signaling Pathway (AID 914; active means well fitted activation curve with a large enough effect in the signal ratio, with a control signal flat, not every such curve was filed as active; the % refers to the signal ratio; further: % of control where 0% means no effect). Conditions: ME-180 (cervical carcinoma) HRE-bla reporter, beta-lactamase ratio, CoCl2, 17 h; active compounds read high. An outline of the steps: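 Positive modulation of EC50 CoCl2-induced hypoxia response element signaling is measured in ME-180 cells with a beta-lactamase reporter. Compounds are titrated, incubation runs 17 hours, and %Activity derives from the blue/green ratio.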

Values without a mark were called inactive. Records with an inconclusive call do not appear. Activity calls are given as the source filed them. Unless noted, the call rests on the fitted dose curve; in most records, active means well fitted curve in the direction sought with a large enough effect; inconclusive means small, poorly fitted or top-dose-only effect, or another doubt; inactive means no such curve, though single readings can be large; an effect the other way counts as inactive or inconclusive.

Muscarinic acetylcholine receptor M1 (Rattus norvegicus), sequence (P08482 whole entry, looked up): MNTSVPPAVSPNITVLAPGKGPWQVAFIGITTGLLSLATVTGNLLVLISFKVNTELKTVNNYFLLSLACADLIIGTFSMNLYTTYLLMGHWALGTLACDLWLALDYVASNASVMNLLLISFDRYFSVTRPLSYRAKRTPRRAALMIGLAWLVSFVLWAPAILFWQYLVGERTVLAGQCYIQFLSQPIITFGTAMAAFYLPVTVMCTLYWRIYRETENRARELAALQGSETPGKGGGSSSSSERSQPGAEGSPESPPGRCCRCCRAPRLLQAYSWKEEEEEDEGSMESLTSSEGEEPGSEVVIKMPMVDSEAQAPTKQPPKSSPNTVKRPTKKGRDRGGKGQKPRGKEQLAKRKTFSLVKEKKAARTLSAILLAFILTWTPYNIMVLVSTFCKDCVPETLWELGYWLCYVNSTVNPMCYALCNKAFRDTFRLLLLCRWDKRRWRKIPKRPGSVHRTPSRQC
Pyruvate kinase PKM (Homo sapiens), sequence (P14618 whole entry, looked up): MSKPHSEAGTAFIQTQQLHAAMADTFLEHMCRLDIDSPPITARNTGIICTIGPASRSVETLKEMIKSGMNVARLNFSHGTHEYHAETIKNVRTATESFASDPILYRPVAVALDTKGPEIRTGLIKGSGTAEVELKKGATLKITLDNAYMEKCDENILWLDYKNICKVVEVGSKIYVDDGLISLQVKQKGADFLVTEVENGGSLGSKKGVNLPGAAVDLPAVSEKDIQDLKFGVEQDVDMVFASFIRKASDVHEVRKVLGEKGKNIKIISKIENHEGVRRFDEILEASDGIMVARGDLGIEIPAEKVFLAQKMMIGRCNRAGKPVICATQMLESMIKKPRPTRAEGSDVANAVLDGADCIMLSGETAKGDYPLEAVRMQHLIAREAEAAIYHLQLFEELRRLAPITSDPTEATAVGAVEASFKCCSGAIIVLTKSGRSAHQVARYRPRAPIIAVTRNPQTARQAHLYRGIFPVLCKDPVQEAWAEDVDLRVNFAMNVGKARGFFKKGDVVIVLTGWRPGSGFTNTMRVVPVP
Guanine nucleotide-binding protein G(i) subunit alpha-1 (Homo sapiens), sequence (P63096 whole entry, looked up): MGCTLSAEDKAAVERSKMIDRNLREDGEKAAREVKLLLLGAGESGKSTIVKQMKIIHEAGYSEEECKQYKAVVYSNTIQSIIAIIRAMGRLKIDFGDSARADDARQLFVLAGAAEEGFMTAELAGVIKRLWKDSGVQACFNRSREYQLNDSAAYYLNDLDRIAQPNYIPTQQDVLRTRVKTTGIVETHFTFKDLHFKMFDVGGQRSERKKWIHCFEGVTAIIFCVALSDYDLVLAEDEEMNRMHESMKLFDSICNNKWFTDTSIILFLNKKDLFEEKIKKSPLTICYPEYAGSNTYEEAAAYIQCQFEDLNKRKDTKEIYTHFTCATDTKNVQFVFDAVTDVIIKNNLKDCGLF
Pyruvate kinase (Leishmania mexicana), sequence (Q27686 2-499 E452W): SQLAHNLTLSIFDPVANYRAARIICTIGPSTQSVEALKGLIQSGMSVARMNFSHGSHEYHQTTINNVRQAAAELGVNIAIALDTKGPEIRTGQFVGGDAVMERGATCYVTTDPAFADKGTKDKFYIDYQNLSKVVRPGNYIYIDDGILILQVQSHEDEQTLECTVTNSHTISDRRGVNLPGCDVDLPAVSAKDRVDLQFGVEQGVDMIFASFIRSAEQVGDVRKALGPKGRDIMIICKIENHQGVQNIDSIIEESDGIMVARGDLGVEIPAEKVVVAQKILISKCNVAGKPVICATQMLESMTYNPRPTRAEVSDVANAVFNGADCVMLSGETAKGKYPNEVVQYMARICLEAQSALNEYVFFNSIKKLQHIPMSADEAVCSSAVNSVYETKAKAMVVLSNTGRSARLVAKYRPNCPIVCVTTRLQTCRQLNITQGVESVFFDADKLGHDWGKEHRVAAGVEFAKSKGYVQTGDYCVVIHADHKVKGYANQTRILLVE
Cytochrome P450 3A4 (Homo sapiens), sequence (P08684 whole entry, looked up): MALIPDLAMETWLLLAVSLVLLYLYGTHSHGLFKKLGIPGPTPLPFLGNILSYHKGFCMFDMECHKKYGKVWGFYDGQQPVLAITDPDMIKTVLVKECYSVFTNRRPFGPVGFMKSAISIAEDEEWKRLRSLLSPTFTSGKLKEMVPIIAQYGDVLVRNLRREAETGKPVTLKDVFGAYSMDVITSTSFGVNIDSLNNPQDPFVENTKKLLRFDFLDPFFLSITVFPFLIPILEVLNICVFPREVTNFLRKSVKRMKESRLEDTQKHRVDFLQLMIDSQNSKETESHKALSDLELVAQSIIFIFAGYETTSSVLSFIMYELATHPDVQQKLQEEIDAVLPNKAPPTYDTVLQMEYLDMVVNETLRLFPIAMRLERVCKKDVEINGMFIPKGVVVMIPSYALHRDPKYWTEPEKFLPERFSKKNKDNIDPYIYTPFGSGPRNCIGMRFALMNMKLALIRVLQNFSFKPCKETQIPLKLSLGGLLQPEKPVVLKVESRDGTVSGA

`N[C@@H](Cc1ccc(O)c(O)c1)C(=O)O`: the compound was classed as inactive in assay [1], in [3], in assay [4] and in [5]. The Potency result in assay [2] is “inactive”.
Consider `Cc1ccc(S(=O)(=O)N[C@@H](Cc2ccccc2)C(=O)CCl)cc1`, for which the outcome in assay [1], in assay [6], in [4], in [7] and in [5] was inactive.
Turning to `NNC(=O)c1ccncc1`, the Potency entry in assay [8], in assay [10], in [11], in [12], in assay [13] and in assay [14] was “inactive” in each case. Also, the Potency result in assay [15] was “inactive”. Moreover, the compound was classed as inactive in [9] and in [16].
Take `CNS(=O)(=O)Cc1ccc2[nH]cc(CCN(C)C)c2c1`: the Potency result in assay [10] and in [12] was “inactive” each time.
Regarding `COc1cc(NS(=O)(=O)c2ccc(N)cc2)nc(OC)n1`, the Potency result in assay [10] and in assay [12] was “inactive” throughout.
Regarding `COc1ccc2c(c1)c(CC(=O)OCC(=O)O)c(C)n2C(=O)c1ccc(Cl)cc1`, the Potency entry in assay [10] and in assay [12] was “inactive” in each case.
Turning to `Nc1nc(N)c2nc(CNc3ccc(C(=O)NC(CCC(=O)O)C(=O)O)cc3)cnc2n1` (stereo unspecified), the Potency entry in assay [10] and in assay [12] was “inactive” each time.
`CN(Cc1cc(Br)cc(Br)c1N)C1CCCCC1`: the Potency result in assay [10] and in [12] was “inactive” each time.
On to `O=C(O)c1cccnc1`, for which the Potency result in assay [10] and in [12] was “inactive” each time.
Take `NS(=O)(=O)c1cc2c(cc1Cl)NC(C(Cl)Cl)NS2(=O)=O` (stereo unspecified): the Potency result in assay [10] and in [12] was “inactive” each time.
With `CC(C)(Sc1cc(C(C)(C)C)c(O)c(C(C)(C)C)c1)Sc1cc(C(C)(C)C)c(O)c(C(C)(C)C)c1`, the Potency result in assay [10] and in [12] was “inactive” in each case.
Consider `CN(C)CCc1c[nH]c2ccc(CS(=O)(=O)N3CCCC3)cc12`, for which the Potency result in [10] and in assay [12] was “inactive” throughout.
Regarding `COc1ccccc1OCC(O)COC(N)=O` (stereo unspecified), the Potency result in assay [10] and in assay [12] was “inactive” in each case.
As for `CC[C@H](C)C(=O)O[C@H]1C[C@@H](C)C=C2C=C[C@H](C)[C@H](CC[C@@H]3C[C@@H](O)CC(=O)O3)[C@H]21`, the Potency result in assay [11], in assay [13] and in [14] was “inactive” throughout. In addition, in assay [16], the result was inactive.
Take `CNNCc1ccc(C(=O)NC(C)C)cc1`: the activation in [17] was 9.99%.
For `CN1CCCC(n2nc(Cc3ccc(Cl)cc3)c3ccccc3c2=O)CC1` (stereo unspecified), the Potency entry in assay [10] and in assay [12] was “inactive” throughout.
On to `Cn1c(=O)c2c(ncn2CC(O)CO)n(C)c1=O` (stereo unspecified), for which the Potency entry in assay [10] and in [12] was “inactive” each time.
Turning to `COC(=O)Nc1nc2ccc(S(=O)c3ccccc3)cc2[nH]1` (stereo unspecified), the Potency result in assay [10] and in assay [12] was “inactive” in each case.
On to `CCCCOc1ccc(CC(=O)NO)cc1`, for which the Potency result in [10] and in assay [12] was “inactive” throughout.
As for `COC(=O)Nc1nc2ccc(Sc3ccccc3)cc2[nH]1`, the Potency entry in assay [10] and in assay [12] was “inactive” throughout.
Consider `CCn1cc(C(=O)O)c(=O)c2cc(F)c(N3CCNCC3)cc21`, for which the Potency entry in [10] and in assay [12] was “inactive” each time.
For the compound `Nc1ccc(S(=O)(=O)Nc2ccccn2)cc1`, the Potency result in [10] and in assay [12] was “inactive” each time.
For the compound `NCCCC(O)(P(=O)(O)O)P(=O)(O)O`, the Potency entry in assay [10] and in assay [12] was “inactive” each time.
On to `COc1ccc(C(=O)CC(=O)c2ccc(C(C)(C)C)cc2)cc1`, for which the Potency entry in [10] and in assay [12] was “inactive” each time.
For `S=P(N1CC1)(N1CC1)N1CC1`, the Potency result in assay [12] is “inactive”.
As to `O=S(=O)(O)CCS`, the Potency entry in assay [10] and in assay [12] was “inactive” in each case.
In the case of `COc1cnc(NS(=O)(=O)c2ccc(N)cc2)nc1`, the Potency entry in [10] and in [12] was “inactive” each time. Also, the activation in [17] is 5.32%.
Regarding `CN(CCOc1ccc(CC2SC(=O)NC2=O)cc1)c1ccccn1` (stereo unspecified), the Potency result in assay [10] and in [12] was “inactive” in each case.
Turning to `CC(=O)CC(c1ccccc1)c1c(O)c2ccccc2oc1=O` (stereo unspecified), the Potency result in [10] and in [12] was “inactive” in each case.
For the compound `NC(=O)N1c2ccccc2CC(=O)c2ccccc21`, the Potency result in assay [10] and in assay [12] was “inactive” throughout.
Turning to `CCCCCCNC(=O)n1cc(F)c(=O)[nH]c1=O`, the Potency result in assay [10] and in assay [12] was “inactive” throughout.
With `Oc1c(Cl)cc(Cl)c2cccnc12`, the Potency result in [10] and in assay [12] was “inactive” throughout.
Regarding `CCCc1cc(C(N)=S)ccn1`, the Potency entry in assay [10] and in assay [12] was “inactive” in each case.
With `COc1c(N2CCNC(C)C2)c(F)cc2c(=O)c(C(=O)O)cn(C3CC3)c12` (stereo unspecified), the Potency entry in [10] and in assay [12] was “inactive” each time.
In the case of `Nc1nc(=S)c2[nH]cnc2[nH]1`, the figures for the Potency in assay [10] and in [12] were 31.6 µM (active) and 5.01 µM (active), respectively.
For the compound `OC(Cn1cncn1)(Cn1cncn1)c1ccc(F)cc1F`, the Potency entry in assay [10] and in [12] was “inactive” each time.
